The source of these data is PMC5540273 (PLoS ONE, 2017).

Settings in all cases: concentration: 1 μM, replicates: in singlicate; n = 1
Experiment [1] concerns T1, HASPIN.
T1 construct: gene GSG2

In experiment [2] the test system is HCK.
Experiment [3] relates to HIPK1.
Experiment [4] deals with HIPK2.
Experiment [5] relates to HIPK3.
The subject of experiment [6] is HIPK4.
Experiment [7] has as its system HPK1.
For experiment [8], the system named is HUNK.
The subject of experiment [9] is ICK.
Experiment [10] concerns IGF1R.
In experiment [11] the test system is T2, IKK-alpha.
T2 construct: gene CHUK

Experiment [12] concerns T3, IKK-beta.
T3 construct: gene IKBKB

Experiment [13] relates to T4, IKK-epsilon.
T4 construct: gene IKBKE

Experiment [14] deals with INSRR.
For experiment [15], the system named is INSR.
Experiment [16] concerns IRAK1.
Experiment [17] concerns IRAK3.
The subject of experiment [18] is IRAK4.
The test system of experiment [19] is ITK.
In experiment [20] the test system is JAK1(JH1domain-catalytic).

Each structure is given as a SMILES string.
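Note: KINOMEscan kinase panel screen.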

In the case of `CN(C)Cc1ccc(-c2ccc3c(Nc4ccc(Oc5ccccn5)cc4)ccnc3c2)o1` [GW567148], the “%Inh” value worked out at 26% in [1]; 93.8% in [2]; 0% in experiment [3]; 0% in experiment [4]; 1% in experiment [5]; 0% in experiment [6]. Further, the “%Inh” value in [7] is recorded as 0%; in experiment [8], 0%; in [9], 0%; in experiment [10] it was 0%; in [11], 27%; in experiment [12], 7%. Also, the “%Inh” value is 27% in [13]; 0% in [14]; 6% in experiment [15]; 21% in experiment [16]; 22% in [17]; 0% in [18]. Besides, the “%Inh” value was found to be 15% in experiment [19] and 0% in [20].
For `CNC(=O)c1ccccc1Nc1nc(Nc2ccc(N3CCOCC3)cc2)ncc1Cl.Cl` [GSK1576028], the “%Inh” value in [1] is reported as 80%; in experiment [2] it was 99.6%; in experiment [3], 99.4%; in experiment [4], 99.3%; in [5], 99%; in experiment [6], 99.3%. Also, the “%Inh” value in experiment [7] was found to be 98.8%; in experiment [8] it was 0%; in experiment [9], 57%; in experiment [10], 96.6%; in [11], 85%; in [12], 78%. The “%Inh” value in [13] is 74%; in [14] it was 98.6%; in [15] it was 95.5%; in experiment [16], 100%; in [17], 99.7%; in [18], 99.6%. In addition, the “%Inh” value amounted to 99.9% in experiment [19] and 97.6% in [20].
Turning to `COc1cccc(-c2ccc3c(NC(=O)C4CC4)n[nH]c3n2)c1` [SB-710903], the “%Inh” value is reported as 32% in [1]; 0% in experiment [2]; 0% in [3]; 0% in experiment [4]; 41% in [5]; 10% in experiment [6]. The “%Inh” value in experiment [7] is 41%; in experiment [8] it was 1%; in [9], 23%; in experiment [10], 17%; in experiment [11] it was 50%; in [12] it was 26%. The “%Inh” value came to 52% in [13]; 0% in experiment [14]; 0% in [15]; 57% in [16]; 0% in experiment [17]; 27% in experiment [18]. Also, the “%Inh” value in experiment [19] came to 6%; in experiment [20] it was 9%.
Regarding `COc1cccc(C2=C(Nc3ccc(Cl)c(C(=O)O)c3)C(=O)NC2=O)c1` [SB-390769], the “%Inh” value is 0% in experiment [1]; 0% in [2]; 7% in [3]; 0% in [4]; 11% in experiment [5]; 0% in [6]. The “%Inh” value in [7] is 55%; in experiment [8] it was 0%; in experiment [9] it was 10%; in [10] it was 26%; in experiment [11] it was 100%; in experiment [12], 100%. Further, the “%Inh” value is listed as 91.1% in experiment [13]; 8% in experiment [14]; 100% in experiment [15]; 48% in experiment [16]; 0% in experiment [17]; 31% in experiment [18]. For the same compound, the “%Inh” value in experiment [19] amounted to 14%; in experiment [20] it was 100%.
On to `CCn1c(-c2nonc2N)nc2c(C#CC(C)(C)O)ncc(OCCCCN)c21.O=C(O)C(F)(F)F.O=C(O)C(F)(F)F` [GSK507274], for which the “%Inh” value in experiment [1] was determined as 0%; in experiment [2], 0%; in [3], 47%; in [4], 57%; in experiment [5] it was 100%; in experiment [6], 0%. Also, the “%Inh” value in [7] was determined as 49%; in experiment [8] it was 0%; in experiment [9] it was 11%; in experiment [10], 12%; in experiment [11], 24%; in experiment [12] it was 43%. The “%Inh” value in [13] is on record as 33%; in experiment [14] it was 0%; in experiment [15], 0%; in experiment [16], 26%; in experiment [17], 0%; in experiment [18], 20%. The “%Inh” value in experiment [19] is on record as 15%; in experiment [20], 21%.
For `COc1ccc(-c2coc3ccc(-c4nnc(SCc5ccc(OC)c(C(F)(F)F)c5)o4)cc23)cc1`, the “%Inh” value was determined as 0% in experiment [1]; 38% in experiment [2]; 12% in experiment [3]; 17% in [4]; 14% in experiment [5]; 0% in [6]. Also, the “%Inh” value worked out at 4% in experiment [7]; 0% in [8]; 7% in experiment [9]; 12% in experiment [10]; 25% in experiment [11]; 6% in experiment [12]. For the same compound, the “%Inh” value in experiment [13] is on record as 22%; in [14], 0%; in [15], 25%; in [16], 10%; in [17], 4%; in experiment [18] it was 14%. Further, the “%Inh” value in [19] amounted to 25%; in experiment [20] it was 0%.
Regarding `Cn1cc(-c2ccc3c(c2)CCN3C(=O)Cc2cccc(Cl)c2)c2c(N)ncnc21` [GSK2606590], the “%Inh” value in [1] is listed as 2%; in experiment [2], 0%; in experiment [3], 13%; in [4], 0%; in [5], 13%; in experiment [6], 0%. Further, the “%Inh” value stood at 47% in [7]; 4% in [8]; 0% in [9]; 0% in [10]; 22% in [11]; 57% in experiment [12]. For the same compound, the “%Inh” value in experiment [13] stood at 78%; in experiment [14] it was 16%; in [15] it was 9%; in [16] it was 0%; in experiment [17], 22%; in [18], 0%. Further, the “%Inh” value is 19% in experiment [19] and 18% in experiment [20].
